# Test results: the supplement of paper PMC6378613
# Compound: Cc1ccc(-c2ccc3c(ccc4sc5c(c43)NC[C@@H](C)NC5=O)n2)cn1
# Experiment: kinase activity remaining relative to vehicle control; higher = less inhibition
# Method: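 In vitro radiometric kinase profiling of the MK2 inhibitor PF-3644022 at 0.1, 1 and 10 µM against a panel of kinases (MRC International Centre for Kinase Profiling, Dundee). Read-out is % kinase activity remaining relative to the vehicle control, mean of n=2.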
# Chain of UniProt Q9BXA7 (Q9BXA7 whole entry, looked up): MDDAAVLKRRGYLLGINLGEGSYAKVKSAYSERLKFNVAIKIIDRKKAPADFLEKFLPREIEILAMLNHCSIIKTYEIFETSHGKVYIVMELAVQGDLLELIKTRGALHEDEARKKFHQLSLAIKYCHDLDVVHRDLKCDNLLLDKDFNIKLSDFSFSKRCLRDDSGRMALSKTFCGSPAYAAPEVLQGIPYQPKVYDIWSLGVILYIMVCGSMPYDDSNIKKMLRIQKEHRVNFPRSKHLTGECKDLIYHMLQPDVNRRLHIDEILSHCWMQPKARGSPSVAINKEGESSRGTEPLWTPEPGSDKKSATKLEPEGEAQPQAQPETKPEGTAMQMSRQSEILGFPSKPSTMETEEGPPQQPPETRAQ
# Chain of UniProt Q8IVH8 (Q8IVH8 whole entry, looked up): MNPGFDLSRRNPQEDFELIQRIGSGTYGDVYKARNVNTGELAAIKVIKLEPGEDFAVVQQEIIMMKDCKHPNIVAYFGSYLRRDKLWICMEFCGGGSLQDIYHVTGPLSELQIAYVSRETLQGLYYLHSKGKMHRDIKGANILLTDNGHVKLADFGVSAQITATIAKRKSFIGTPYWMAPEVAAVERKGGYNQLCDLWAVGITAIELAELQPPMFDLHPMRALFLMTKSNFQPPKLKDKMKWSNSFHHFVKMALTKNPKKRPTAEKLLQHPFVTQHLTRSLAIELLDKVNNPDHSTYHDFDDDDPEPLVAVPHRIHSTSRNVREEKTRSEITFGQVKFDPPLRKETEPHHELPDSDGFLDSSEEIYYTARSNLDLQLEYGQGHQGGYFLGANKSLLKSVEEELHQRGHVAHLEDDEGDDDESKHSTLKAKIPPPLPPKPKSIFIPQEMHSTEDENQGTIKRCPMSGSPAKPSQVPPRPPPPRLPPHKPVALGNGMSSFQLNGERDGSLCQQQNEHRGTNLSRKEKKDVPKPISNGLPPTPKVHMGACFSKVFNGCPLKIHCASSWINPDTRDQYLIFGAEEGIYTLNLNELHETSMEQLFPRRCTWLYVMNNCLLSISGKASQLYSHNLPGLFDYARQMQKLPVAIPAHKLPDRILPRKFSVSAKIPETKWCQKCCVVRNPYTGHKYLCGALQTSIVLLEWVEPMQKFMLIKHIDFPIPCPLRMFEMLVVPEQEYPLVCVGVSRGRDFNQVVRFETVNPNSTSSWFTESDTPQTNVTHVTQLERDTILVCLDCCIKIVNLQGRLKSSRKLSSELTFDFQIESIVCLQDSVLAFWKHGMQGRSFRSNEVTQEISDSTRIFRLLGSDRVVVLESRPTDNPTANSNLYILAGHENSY
# Chain of UniProt Q7KZI7 (Q7KZI7 whole entry, looked up): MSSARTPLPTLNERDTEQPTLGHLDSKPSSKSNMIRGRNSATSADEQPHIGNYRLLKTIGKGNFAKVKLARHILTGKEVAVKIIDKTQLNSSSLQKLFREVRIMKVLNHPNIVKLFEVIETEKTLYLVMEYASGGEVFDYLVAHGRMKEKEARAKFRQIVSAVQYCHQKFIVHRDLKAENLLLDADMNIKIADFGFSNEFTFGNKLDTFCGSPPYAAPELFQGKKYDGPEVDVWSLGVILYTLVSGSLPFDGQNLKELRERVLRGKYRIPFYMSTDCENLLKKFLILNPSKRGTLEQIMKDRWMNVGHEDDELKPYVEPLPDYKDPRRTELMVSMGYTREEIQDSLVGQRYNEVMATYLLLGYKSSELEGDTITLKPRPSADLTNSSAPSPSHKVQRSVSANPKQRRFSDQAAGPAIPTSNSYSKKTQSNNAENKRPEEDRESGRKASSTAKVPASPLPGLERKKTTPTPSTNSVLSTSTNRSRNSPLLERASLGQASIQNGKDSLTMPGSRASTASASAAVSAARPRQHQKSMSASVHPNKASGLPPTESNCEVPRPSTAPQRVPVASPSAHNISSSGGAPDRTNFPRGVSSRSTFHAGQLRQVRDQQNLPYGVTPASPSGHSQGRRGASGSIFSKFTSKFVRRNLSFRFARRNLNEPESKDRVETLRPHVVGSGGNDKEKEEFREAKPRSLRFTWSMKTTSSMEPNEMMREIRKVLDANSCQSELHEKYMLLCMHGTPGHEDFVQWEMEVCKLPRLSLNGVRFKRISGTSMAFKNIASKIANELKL
# Chain of UniProt Q9BUB5 (Q9BUB5 whole entry, looked up): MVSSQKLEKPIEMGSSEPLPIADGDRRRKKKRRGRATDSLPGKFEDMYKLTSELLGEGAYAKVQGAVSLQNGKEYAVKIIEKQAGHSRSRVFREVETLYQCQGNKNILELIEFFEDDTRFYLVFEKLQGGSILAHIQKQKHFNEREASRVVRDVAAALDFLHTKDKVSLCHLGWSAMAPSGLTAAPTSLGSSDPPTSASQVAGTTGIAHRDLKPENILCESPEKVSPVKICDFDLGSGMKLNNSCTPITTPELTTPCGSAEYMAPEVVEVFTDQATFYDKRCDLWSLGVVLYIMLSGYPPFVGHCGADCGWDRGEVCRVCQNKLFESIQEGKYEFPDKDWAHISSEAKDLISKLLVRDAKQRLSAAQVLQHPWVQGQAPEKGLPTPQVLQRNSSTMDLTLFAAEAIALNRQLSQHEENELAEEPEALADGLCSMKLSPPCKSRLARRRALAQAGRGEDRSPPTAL
# Chain of UniProt Q9HC98 (Q9HC98 whole entry, looked up): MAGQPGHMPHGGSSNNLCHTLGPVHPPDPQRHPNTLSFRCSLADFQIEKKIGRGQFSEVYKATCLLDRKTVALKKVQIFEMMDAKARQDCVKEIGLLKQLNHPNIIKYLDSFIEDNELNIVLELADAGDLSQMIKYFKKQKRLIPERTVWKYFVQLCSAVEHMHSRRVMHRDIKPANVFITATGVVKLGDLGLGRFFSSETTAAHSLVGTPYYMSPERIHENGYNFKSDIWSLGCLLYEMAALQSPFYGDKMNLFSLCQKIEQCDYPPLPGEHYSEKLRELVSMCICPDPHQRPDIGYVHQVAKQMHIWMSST
# Chain of UniProt Q92630 (Q92630 whole entry, looked up): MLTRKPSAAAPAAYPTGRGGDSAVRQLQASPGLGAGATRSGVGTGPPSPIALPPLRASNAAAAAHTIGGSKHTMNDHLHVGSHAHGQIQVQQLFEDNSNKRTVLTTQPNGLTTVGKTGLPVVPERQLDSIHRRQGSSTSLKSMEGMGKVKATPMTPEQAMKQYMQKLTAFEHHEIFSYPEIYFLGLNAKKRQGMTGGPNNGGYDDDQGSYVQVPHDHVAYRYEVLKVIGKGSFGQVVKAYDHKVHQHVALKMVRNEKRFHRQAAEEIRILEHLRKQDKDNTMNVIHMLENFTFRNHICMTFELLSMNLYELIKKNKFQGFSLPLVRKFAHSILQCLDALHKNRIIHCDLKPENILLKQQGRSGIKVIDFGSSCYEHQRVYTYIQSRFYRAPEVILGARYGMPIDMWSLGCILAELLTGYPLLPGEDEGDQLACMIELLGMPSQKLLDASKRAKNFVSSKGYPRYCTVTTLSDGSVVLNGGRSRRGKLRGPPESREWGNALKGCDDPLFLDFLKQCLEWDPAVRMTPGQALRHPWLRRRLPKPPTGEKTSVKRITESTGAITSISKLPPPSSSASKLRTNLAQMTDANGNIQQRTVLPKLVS
# Chain of UniProt Q8IYT8 (Q8IYT8 whole entry, looked up): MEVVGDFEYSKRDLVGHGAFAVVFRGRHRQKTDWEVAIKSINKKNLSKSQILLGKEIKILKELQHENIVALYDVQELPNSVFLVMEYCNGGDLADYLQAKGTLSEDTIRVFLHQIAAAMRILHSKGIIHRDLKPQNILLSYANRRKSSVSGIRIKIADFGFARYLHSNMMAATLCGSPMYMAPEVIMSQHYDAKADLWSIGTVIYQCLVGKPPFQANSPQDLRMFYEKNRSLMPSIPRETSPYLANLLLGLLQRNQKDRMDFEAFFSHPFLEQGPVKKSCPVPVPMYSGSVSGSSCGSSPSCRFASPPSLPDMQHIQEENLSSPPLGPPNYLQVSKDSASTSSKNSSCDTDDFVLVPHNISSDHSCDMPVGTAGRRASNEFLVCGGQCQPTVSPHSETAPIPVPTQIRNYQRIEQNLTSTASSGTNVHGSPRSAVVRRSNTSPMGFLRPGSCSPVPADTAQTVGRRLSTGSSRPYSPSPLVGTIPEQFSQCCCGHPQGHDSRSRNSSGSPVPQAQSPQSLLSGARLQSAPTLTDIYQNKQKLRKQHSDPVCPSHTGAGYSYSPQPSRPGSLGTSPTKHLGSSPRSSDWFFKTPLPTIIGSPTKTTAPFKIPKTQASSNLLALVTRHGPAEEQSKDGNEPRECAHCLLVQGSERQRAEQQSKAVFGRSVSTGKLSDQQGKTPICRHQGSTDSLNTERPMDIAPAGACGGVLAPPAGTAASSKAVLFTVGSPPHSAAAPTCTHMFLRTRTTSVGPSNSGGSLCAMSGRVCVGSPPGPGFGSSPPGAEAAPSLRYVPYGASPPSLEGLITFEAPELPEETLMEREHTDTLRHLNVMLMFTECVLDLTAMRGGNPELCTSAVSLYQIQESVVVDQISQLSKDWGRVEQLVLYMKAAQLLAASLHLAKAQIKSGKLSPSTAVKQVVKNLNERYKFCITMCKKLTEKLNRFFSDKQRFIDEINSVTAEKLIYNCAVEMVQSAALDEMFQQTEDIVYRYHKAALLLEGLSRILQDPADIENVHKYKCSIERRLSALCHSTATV
Target,kinase activity remaining (inhibitor concentration 0.1 µM) [%],kinase activity remaining (inhibitor concentration 1 µM) [%],kinase activity remaining (inhibitor concentration 10 µM) [%]
MPSK1 (UniProt O75716),117,118,105
SIK2 (UniProt Q9H0K1),99,86,77
GCK (UniProt P35557),109,89,19
JNK2 (UniProt P45984),123,111,107
DYRK2 (UniProt Q92630),101,105,52
MLK3 (UniProt Q16584),114,102,73
SmMLCK,118,112,110
MLK1 (UniProt P80192),99,95,60
RIPK2 (UniProt O43353),93,94,39
CK1 gamma 2,123,112,102
MAP4K3 (UniProt Q8IVH8),98,72,41
p38 alpha MAPK,94,94,83
EPH-B1,113,106,106
PRAK (UniProt Q8IW41),126,67,24
ABL (UniProt P00519),120,113,76
IGF-1R,101,108,114
IKK epsilon,98,95,44
AMPK (hum),68,21,6
JNK1 (UniProt P45983),96,93,92
PKB beta (UniProt P31749),100,90,69
BRSK2 (UniProt Q8IWQ3),77,32,8
MKK6 (UniProt P52564),95,98,91
ULK1 (UniProt O75385),115,89,75
PRK2 (UniProt Q16513),108,101,81
ULK2 (UniProt Q8IYT8),109,121,54

Target,kinase activity remaining (inhibitor concentration 0.1 µM) [%],kinase activity remaining (inhibitor concentration 1 µM) [%],kinase activity remaining (inhibitor concentration 10 µM) [%]
PIM3 (UniProt Q86V86),55,18,3
EF2K,106,97,85
EPH-A4,99,103,78
EPH-B3,98,88,85
MAPKAP-K3,114,62,30
MSK1 (UniProt O75582),120,105,99
S6K1,99,95,80
LKB1 (UniProt Q15831),118,103,97
MNK1 (UniProt Q9BUB5),105,103,83
RSK1 (UniProt Q15418),106,100,76
STK33 (UniProt Q9BYT3),105,83,38
TTK (UniProt P33981),117,101,84
IKK beta,115,109,101
DYRK1A (UniProt Q13627),80,31,8
SIK3 (UniProt Q9Y2K2),98,99,73
TAK1,113,109,70
p38 gamma MAPK,108,115,97
PIM2 (UniProt Q9P1W9),103,103,66
ERK2 (UniProt P28482),102,84,81
GSK3 beta,126,99,88
MINK1 (UniProt Q8N4C8),98,97,40
MNK2 (UniProt Q9HBH9),111,51,26
ZAP70 (UniProt P43403),93,100,95
DAPK1 (UniProt P53355),103,62,15
MARK3 (UniProt P27448),113,115,110

Target,kinase activity remaining (inhibitor concentration 0.1 µM) [%],kinase activity remaining (inhibitor concentration 1 µM) [%],kinase activity remaining (inhibitor concentration 10 µM) [%]
MKK1,101,97,69
EPH-B2,99,110,111
VEGFR1 (UniProt P17948),112,118,65
AMPK,93,38,9
PAK5 (UniProt Q9P286),108,101,101
PKC zeta,115,112,106
TAO1,109,98,70
IRAK4 (UniProt Q9NWZ3),94,62,24
PIM1 (UniProt P11309),93,58,17
NUAK1 (UniProt O60285),112,102,58
PKD1 (UniProt P98161),96,96,48
Aurora A,126,102,84
IRAK1 (UniProt P51617),104,77,27
JNK3 (UniProt P53779),120,104,102
TSSK1 (UniProt Q9BXA7),97,85,89
CHK1 (UniProt O14757),139,109,112
TLK1 (UniProt Q9UKI8),113,107,100
TIE2 (UniProt Q02763),105,86,88
EIF2AK3 (UniProt Q9NZJ5),114,101,73
OSR1 (UniProt Q8TAX0),113,112,118
MKK2 (UniProt P36507),113,108,79
NEK6 (UniProt Q9HC98),109,96,66
ROCK 2,112,96,95
ERK8 (UniProt Q8TD08),96,79,38
MST3 (UniProt Q9Y6E0),118,109,108

Target,kinase activity remaining (inhibitor concentration 0.1 µM) [%],kinase activity remaining (inhibitor concentration 1 µM) [%],kinase activity remaining (inhibitor concentration 10 µM) [%]
TBK1 (UniProt Q9UHD2),110,87,96
CLK2 (UniProt P49760),86,43,9
HER4 (UniProt Q15303),92,105,99
CSK (UniProt P41240),117,111,106
PKC gamma,118,110,101
MST2 (UniProt Q13188),131,135,100
CDK2-Cyclin A (UniProt P24941),111,93,57
PKA,109,119,108
SYK (UniProt P43405),94,98,82
CK1 delta,96,96,92
MARK4 (UniProt Q96L34),107,87,49
PKC alpha,101,113,90
PAK2 (UniProt Q13177),102,103,93
EPH-B4,110,106,99
MARK2 (UniProt Q7KZI7),116,113,95
MAPKAP-K2,24,9,2
Aurora B,109,99,64
IRR (UniProt P14616),99,79,53
MARK1 (UniProt Q9P0L2),116,107,93
CK2,100,97,93
TTBK2 (UniProt Q6IQ55),122,122,103
CHK2 (UniProt O96017),112,51,9
YES1 (UniProt P07947),112,89,55
